Source: PubChem
Only some compounds are listed: those with a hit (about 1.9% of all), similar ones and a draw of the others.
HTR5A ag ctr – activates human HTR5A in OPRM1-OPRD1 agonist counter-screen | P47898 | HTR5A agonist assay, luminescence, cell-based | activation, % at 9.3 µM | 0.61% of 340,000 active; in the data active = activation mostly above about 9.5%, no sharp cut-off; inactive = mostly below about 7.6%;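 also: 0% = cells with vehicle only and 100% = reference agonist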
MOR-DOR ag-1 – OPRM1-OPRD1 heterodimerization agonism. P35372+P41143. cells, luminescence. activation, % at 9.3 µM. 0.3% of 340,000 active;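 also: 0% = vehicle-treated cells and 100% = reference agonist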
Target sequence (P35372 whole entry, looked up): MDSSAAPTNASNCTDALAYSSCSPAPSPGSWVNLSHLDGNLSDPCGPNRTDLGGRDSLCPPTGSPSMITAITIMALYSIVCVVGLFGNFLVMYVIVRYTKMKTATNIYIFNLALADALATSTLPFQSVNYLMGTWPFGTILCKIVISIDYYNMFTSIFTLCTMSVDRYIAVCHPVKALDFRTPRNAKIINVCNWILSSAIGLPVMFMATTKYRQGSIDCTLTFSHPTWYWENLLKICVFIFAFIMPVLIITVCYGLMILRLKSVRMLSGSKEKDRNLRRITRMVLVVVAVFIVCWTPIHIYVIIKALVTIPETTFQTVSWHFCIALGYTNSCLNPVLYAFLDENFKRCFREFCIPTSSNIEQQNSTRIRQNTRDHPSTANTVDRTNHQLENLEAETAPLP
Target sequence (P41143 whole entry, looked up): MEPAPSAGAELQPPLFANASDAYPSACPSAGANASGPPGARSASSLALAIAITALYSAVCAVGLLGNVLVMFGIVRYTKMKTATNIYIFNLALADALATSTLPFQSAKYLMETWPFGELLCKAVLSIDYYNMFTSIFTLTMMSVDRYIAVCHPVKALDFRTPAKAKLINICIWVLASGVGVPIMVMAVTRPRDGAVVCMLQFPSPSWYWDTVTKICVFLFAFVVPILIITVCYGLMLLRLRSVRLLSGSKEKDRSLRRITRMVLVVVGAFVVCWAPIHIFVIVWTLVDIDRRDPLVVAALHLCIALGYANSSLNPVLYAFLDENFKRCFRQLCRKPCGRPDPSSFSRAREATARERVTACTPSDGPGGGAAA
HTR5A inv ctr – HTR5A inverse agonism, opioid heterodimer counter-screen | P47898 | HTR5A cell line, luminescence | inhibition, % at 9.3 µM | 0.083% of 340,000 active; in the data active = inhibition mostly above about 23%, no sharp cut-off; inactive = mostly below about 18%;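 also: 0% = cells with DMSO and 100% = no-cell wells with DMSO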
MOR-DOR inv ag – inverse agonist of human OPRM1-OPRD1 heterodimerization; AID 504357; P35372+P41143; inhibition, % at 9.3 µM; 0.21% of 340,000 active; cell-based MOR-DOR heterodimer luminescence, inverse agonism; in the data active = inhibition above about 22%, passing the limit was not always enough;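 also: 0% = cells with DMSO and 100% = wells without cells with DMSO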
MsrA inh – inhibits bovine methionine sulfoxide reductase A; purified bovine MsrA, absorbance read-out; inhibition, % at 15.5 µM; 0.75% of 360,000 active; AID 651718; in the data active = inhibition above about 4.5%;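 also: 0% = vehicle wells with enzyme and 100% = reference inhibitor wells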
bovine MsrA act – activators of bovine methionine sulfoxide reductase A | purified bovine MsrA, absorbance read-out | 0.3% of 360,000 active | AID 602163 | activation, % at 10.6 µM; in the data active = activation above about 7.5%;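 also: 0% = vehicle and 100% = reference activator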
MOR-DOR ag-2 – counter-screen for HTR5A agonists: OPRM1-OPRD1 heterodimerization agonism | 13% of 800 active | U2OS counter-screen cells, complementation luminescence, 3 h | activation, % at 9.3 µM | shares compounds with HTR5A ag ctr | AID 504913
HTR5A ag confirm – confirmation of human HTR5A agonists; AID 504915; 17% of 800 active; activation, % at 9.3 µM; HTR5A agonist cell assay, luminescence; shares compounds with HTR5A ag ctr; in the data active = activation above about 17%;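 also: 0% = cells with vehicle only and 100% = full reference agonist response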
Starred values were filed as active, the others as inactive; · = not tested or not shown; ! = a repeat was not active. Rule as the data show it, unless noted: active = activation above about 18%; inactive = the rest.

SMILES	HTR5A ag ctr	MOR-DOR ag-1	HTR5A inv ctr	MOR-DOR inv ag	MsrA inh	bovine MsrA act	MOR-DOR ag-2	HTR5A ag confirm
Cc1ccccc1-c1cc(C(=O)Nc2sc(C)c(C)c2C(N)=O)c2ccccc2n1	17.5*	-1.0	-45.0	5.2	2.1	-8.8	4.8	-2.0
CC(=O)Nc1ccc(/C(C)=N/NS(=O)(=O)c2ccc(C)cc2)cc1	1.9	-1.0	-54.8	5.7	0.6	-2.1	·	·
Cc1ccc(C(=O)O/N=C2\CCSc3ccc(C)cc32)cc1	37.3*	0.1	-88.9	-0.7	-1.2	-2.9	1.9	0.9
Cc1csc(N/N=C/c2ccc(O)c([N+](=O)[O-])c2)n1	-3.9	-3.6	-2.5	16.6	4.4	-3.9	·	·
O=C(Nc1ccccc1)c1ncoc1-c1ccc(Cl)cc1	19.3*	2.7	-50.2	-13.6	-0.4	-8.0	2.1	1.6
O=C(c1cc(C2CCCCN2S(=O)(=O)c2ccc(F)cc2F)on1)N1CCOCC1 (stereo not given)	·	·	·	·	-0.3	0.1	·	·
CCN1CCC(O)(/C=C/c2ccc(C(C)C)cc2)C(C(=O)/C=C/c2ccc(C(C)C)cc2)C1 (stereo not given)	18.4*	3.2	-70.8	-15.6	-0.2	-4.6	51.3*	26.9*
Cc1ccc(O)c(C(=O)/C=C/c2ccc3c(c2)OCCO3)c1	16.0*	-1.1	-38.3	5.5	1.5	-4.4	3.4	10.1
CCN(CC)CCNC(=O)c1ccc(NC(=O)COc2ccc3c(c2)CCC3)cc1	17.0*	-1.9	-41.4	7.8	-1.6	-6.4	3.3	7.4
COc1ccc(C(CNC(=O)C2CC2)N(C)C)cc1 (stereo not given)	-4.9	-0.9	12.5	3.6	0.5	-1.5	·	·
O=C(COC(=O)[C@@H]1CCCN1S(=O)(=O)c1ccccc1F)NCc1ccc2c(c1)OCO2	17.1*	-3.0	-43.5	11.8	-0.3	-4.4	1.1	5.2
Cc1cc(C(=O)COC(=O)C2=COCCO2)c(C)n1-c1cccc(F)c1	15.7*	0.0	9.1	0.2	-0.1	-5.0	0.9	12.6
Nc1sccc1C(=O)N1CCN(c2ccccc2)CC1	·	·	·	·	0.0	·	·	·
Cc1[nH]c(=S)[nH]c(=O)c1CCOc1ccccc1	-4.1	-2.2	-2.1	12.2	-0.3	-7.4	·	·
CCOC(=O)N1CCc2c(sc(NC(=O)C3COc4ccccc4O3)c2C(N)=O)C1 (stereo not given)	44.4*	0.7	-95.3	-3.4	0.6	-3.7	1.6	59.6*
COc1ccc(CCNC(=O)COc2ccc(N(C)S(=O)(=O)c3ccc(C)cc3)cc2)cc1	16.0*	0.1	1.0	-0.6	-0.8	-9.2	-0.6	-3.5
COc1cccc(C2N(Cc3ccccc3)C(=O)C2(F)F)c1OC (stereo not given)	16.3*	0.5	-46.3	-3.2	-0.5	-2.4	1.5	-4.9
COc1cc(/C=N/NC(=O)c2ccc3nc[nH]c3c2)ccc1O	0.9	-1.8	-1.4	9.5	4.2	-3.6	·	·
Nc1nc2c(ncn2[C@@H]2O[C@H](C(=O)NCCc3c[nH]c4ccccc34)[C@@H](O)[C@H]2O)c(=O)[nH]1	·	·	·	·	0.5	·	·	·
O=c1[nH]cnc(O)c1C(c1ccc2c(c1)OCO2)c1c(O)nc[nH]c1=O	16.7*	-1.6	-3.4	8.5	-0.1	-2.8	0.3	2.2
COc1cccc(NC(=O)N(C)C[C@H]2OCc3cn(nn3)CCCC(=O)N([C@H](C)CO)C[C@@H]2C)c1	·	·	·	·	0.1	·	·	·
O=C(CCC(=O)N(c1ccccc1)C(C(=O)NC1CCCC1)c1ccncc1)Nc1cccnc1 (stereo not given)	3.5	-3.3	-20.2	20.4	0.4	-3.9	·	·
Oc1ccccc1O	1.1	-2.2	9.8	11.9	1.3	-0.9	·	·
COc1ccc(S(=O)(=O)Cc2ccc(C(=O)N3CCOCC3)o2)cc1	7.8	-1.8	-23.2	9.1	0.3	-10.2	·	·
S=C(NCc1ccncc1)Nc1cccc(Cl)c1	2.9	0.0	-2.8	0.1	0.1	-5.6	·	·
SMILES	HTR5A ag ctr	MOR-DOR ag-1	HTR5A inv ctr	MOR-DOR inv ag	MsrA inh	bovine MsrA act	MOR-DOR ag-2	HTR5A ag confirm
CC(C)(C)c1ccc(Oc2ccc(NC(=O)c3ccco3)cn2)cc1	15.9*	6.5	15.9	-32.5	0.2	-12.5	27.6*	-2.3
COC(=O)[C@]12C[C@H](CC(=O)N3CCN(C(=O)C4CC4)CC3)C(=O)N(CCC3=CCCCC3)C1=C[C@H](C(C)(C)C)O[C@@H]2C	·	·	·	·	-0.8	·	·	·
C[C@@H]1ON(C)[C@H]2C[C@H]3c4cc(N5CCCCC5)ccc4CCN3C[C@@H]12	·	·	·	·	-0.7	·	·	·
C/C(=N\NS(=O)(=O)c1ccc(C)c([N+](=O)[O-])c1)c1cc2ccccc2o1	27.1*	-2.8	-64.6	13.6	1.1	-13.2	18.9*	-1.5
C[C@H](O)[C@@H]1C(=O)N2CCc3c([nH]c4cccc(-c5ccccc5)c34)[C@@H]2C[C@@H]1N(C)C(=O)C1CCCCC1	·	·	·	·	-0.7	·	·	·
CC(=O)N1CCc2c(sc(NC(=O)C3COc4ccccc4O3)c2C(N)=O)C1 (stereo not given)	38.5*	-0.9	-138.0	4.8	0.4	4.0	0.0	49.3*
C/C(=N/NS(=O)(=O)c1ccc(C)cc1C)c1ccc2c(c1)OCO2	20.1*	-4.2	-48.3	21.4	1.3	-8.9	-0.9	-10.8
Nc1ncnc2nc(N3CCN(C(=O)c4ccccc4)CC3)[nH]c12	18.6*	-3.0	-47.1	17.1	-0.2	0.6	-0.4	-0.7
CCCCc1n[nH]c2c1/C(=N/O)CC(C)(C)C2	-0.9	-2.7	-20.3	14.4	-0.3	-1.7	·	·
C/C(=N/NS(=O)(=O)c1ccc(C)cc1C)c1c[nH]c2ccccc12	18.4*	0.0	-67.3	0.0	-1.1	-9.2	2.8	6.6
Cc1nc2cc(NC(=O)N3c4ccccc4CC3C)ccc2n1C (stereo not given)	22.4*	-2.5	-57.9	14.1	0.1	-2.8	0.9	24.4*
COC(=O)c1cc2c(c3c4ccccc4n(S(=O)(=O)c4cccc(C)c4)c13)C(=O)N(Cc1ccc(N(C)C)cc1)C2	·	·	·	·	0.6	·	·	·
Cc1ccc(C(=O)N/C(=C\c2cccs2)C(=O)NCCc2c[nH]c3ccccc23)cc1	15.2*	2.1	-45.6	-13.0	0.5	-1.0	19.9*	6.2
O=C(NCCn1cccn1)C1CCC(=O)N(CC2CCCCC2)C1 (stereo not given)	25.4*	-3.6	-61.1	18.6	-1.7	-2.7	1.1	-1.0
O=C(Nc1nnc(SCc2ccc(Cl)cc2)s1)C1CCCO1 (stereo not given)	21.2*	-1.5	-53.8	8.6	·	-4.8	0.8	-1.1
CSc1cc(-c2ccc(Cl)cc2)[nH]c(=O)c1C#N	17.0*	-0.5	14.6	3.7	0.1	-2.4	-0.3	-1.8
O=C(NCCc1ccc(Cl)cc1)C1CCC(=O)N1Cc1ccc(F)cc1 (stereo not given)	16.6*	-1.9	-48.6	11.4	0.3	-3.7	0.3	-0.1
COc1ccc(CCNC(=O)c2cc([C@@H](NC(=O)OC(C)(C)C)C(C)C)sc2N)cc1OC	·	·	·	·	0.1	·	·	·
